# Test results reported in PubChem BioAssay (NCATS).
# Where “and” joins values, the source holds several entries; their conditions need not be identical. Equal entries are not always repeated. Unmarked numbers belong to inactive results. Calls of active or inactive are those of the source. Unless noted, calls come from the whole dose curve; as a rule, active = well fitted curve in the direction sought with a large enough effect; inconclusive = small, poorly fitted or top-dose-only effect, or another doubt; inactive = no such curve, though single readings can be large; an effect the other way counts as inactive or inconclusive.
# What was measured:
# [1] = biological target: Glucocorticoid receptor (Homo sapiens) (UniProt P04150); test: GR-EFC Redistribution (AID 451; calls by dose curve; note: potency is the fitted concentration of half-maximal effect); details: CHO-K1 GR-EFC translocation, beta-gal luminescence, 2 h
# In short: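 Translocation of GR-ED fusion to nuclear EA restores b-gal, read by luminescence after 1 h room-temperature detection. Engineered CHO-K1 biosensor cells, 1,000/well, exposed 2 h at 37 C to titrations up to 46 uM final.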
# [2] = Cellular Toxicity (caspase-3) H-4-II-E (AID 663); details: H-4-II-E rat hepatoma, scaled: DMSO 0%, 100 µM tamoxifen 100%; at 92.2 µM (top of the series);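 note: cells exposed to compound for 16 hr before readout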
# In short: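 Apoptosis induction is scored as increased luminescence from caspase 3/7 substrate cleavage in rat hepatoma H-4-II-E cells exposed to compound for 16 hr. Activity is scaled between DMSO and 100 uM tamoxifen.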
# [3] = MultiTox-Fluor Cytotoxicity Assay - LYMP1-001 - Live Cells (AID 947); note: potency is the fitted concentration of half-maximal effect
# [4] = MultiTox-Fluor Cytotoxicity Assay - LYMP1-002 - Dead Cells (AID 960); note: nearly all actives have a fitted effect of over 60% in size; note: potency is the fitted concentration of half-maximal effect
# In short: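 Human lymphoblastoid LYMP1-002 cells, 2500/well, treated 16 h at 37 C; dead-cell protease cleavage of bis-AAF-R110 read by fluorescence (485/520); normalized to DMSO and 15 uM tetraoctylammonium bromide; AC50 from Hill fit.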
# [5] = MultiTox-Fluor Cytotoxicity Assay - LYMP1-003 - Dead Cells (AID 961); note: nearly all actives have a fitted effect of over 70% in size; note: potency is the fitted concentration of half-maximal effect
# In short: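 LYMP1-003 lymphoblastoid, 2500 cells/well, 5 hr settle then 16 hr cpd at 37 C; MultiTox-Fluor reagent 60 min RT; Ex/Em 485/520 dead-cell signal; norm. DMSO = 0%, 15 uM tetraoctylammonium bromide = 100%; Hill AC50.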
# [6] = Cell Viability - LYMP2-004 (AID 966); note: nearly all actives have a fitted effect of over 65% in size; note: potency is the fitted concentration of half-maximal effect
# In short: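 Lymphoblastoid LYMP2-004 cells, 2500 per well, were preincubated for 5 hr and then treated with compound for 24 h at 37 C in complete medium. Viability was read as cellular ATP by CellTiter-Glo luminescence, and AC50 values were taken from Hill fits to concentration-response data.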
# [7] = Cell Viability - LYMP2-007 (AID 979);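 note: cells exposed to compound for 24 h before reading; nearly all actives have a fitted effect of over 60% in size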; note: potency is the fitted concentration of half-maximal effect
# In short: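 Human lymphoblastoid LYMP2-007 cells (2500/well) preincubated 5 h at 37 C, then treated 24 h at 37 C in complete medium. Viability by CellTiter-Glo ATP luminescence after 30 min at room temperature; AC50 from Hill fits.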
# [8] = Cell Viability - LYMP2-012 (AID 982);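 note: cellular ATP by luciferase luminescence where a drop means cytotoxicity; cells exposed to compound for one day before reading; nearly all actives have a fitted effect of over 55% in size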; note: potency is the fitted concentration of half-maximal effect
# [9] = Cell Viability - LYMP2-014 (AID 983); note: nearly all actives have a fitted effect of over 50% in size; note: potency is the fitted concentration of half-maximal effect
# In short: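 LYMP2-014 human lymphoblastoid cells, 2500/well, treated 24 h at 37 C in complete medium; viability by CellTiter-Glo ATP luminescence after 30 min at room temperature. AC50 from Hill fits of qHTS concentration-response; tetraoctylammonium bromide positive control.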
# [10] = Cell Viability - LYMP2-020 (AID 986); note: nearly all actives have a fitted effect of over 55% in size; note: potency is the fitted concentration of half-maximal effect
# In short: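 Human lymphoblastoid LYMP2-020 cells (2500/well) preincubated 5 h at 37 C, then treated 24 h at 37 C. Viability measured as intracellular ATP by CellTiter-Glo luminescence after 30 min at room temperature; AC50 from Hill fits.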
# [11] = Cell Viability - LYMP2-022 (AID 987); note: nearly all actives have a fitted effect of over 55% in size; note: potency is the fitted concentration of half-maximal effect
# In short: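 LYMP2-022 lymphoblastoid cells (2500/well, complete medium) were treated with compounds for 24 hours at 37 C; intracellular ATP was then read by CellTiter-Glo luminescence after 30 min at room temperature. AC50 values were derived from Hill-equation fits.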
# [12] = Cell Viability - LYMP2-024 (AID 988); note: nearly all actives have a fitted effect of over 60% in size; note: potency is the fitted concentration of half-maximal effect
# In short: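 Human lymphoblastoid LYMP2-024 cells (2500/well) rested 5 hr, then treated with compound for 24 hr at 37 C in complete medium. Viability was measured as intracellular ATP by CellTiter-Glo luminescence. AC50 values came from Hill-equation fits.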
# [13] = biological target: Estrogen receptor (Homo sapiens) (UniProt P03372); test: qHTS assay for small molecule antagonists of estrogen receptor alpha signaling (AID 588513; active = well fitted curve in the direction sought with a large enough effect in the signal ratio, with a control signal flat, not every such curve was filed as active; inconclusive = small, poorly fitted or top-dose-only effect, or effect the other way, or a change in a side signal; inactive = no such curve, though single readings can be large or run the other way; the % refers to the signal ratio; note: potency is the fitted concentration of half-maximal effect)
# In short: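 Fluorescence from CCF4 substrate after 2 h at room temperature gave reporter activity; cells had been exposed to compound and 0.5nM 17-beta-estradiol for 18 h at 37 C. Hill-equation fitting yielded IC50 and maximal response.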
# [14] = qHTS assay for small molecule activators of the p53 signaling pathway (AID 651743; active = well fitted activation curve with a large enough effect in the signal ratio, not every such curve was filed as active; inconclusive = small, poorly fitted or top-dose-only effect, or a change in a side signal; the % refers to the signal ratio; note: potency is the fitted concentration of half-maximal effect; for activation: % of control where 0% means no effect); details: HCT-116 p53RE-bla, beta-lactamase FRET ratio, 16 h; activation: stronger effect = higher value
# In short: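 Read-out is fluorescence intensity from the LiveBLAzer B/G FRET substrate, added for 2 hours at room temperature after HCT-116 p53RE-bla cells had been incubated with compounds for 16 hours at 37 C.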
# [15] = biological target: Nuclear receptor ROR-gamma (Homo sapiens) (UniProt P51449); test: qHTS assay for small molecule antagonists of the retinoid-related orphan receptor gamma (ROR-gamma) signaling pathway (AID 651802); note: nearly all actives have a fitted effect of over 60% in size; note: potency is the fitted concentration of half-maximal effect
# In short: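 CHO cells with TET-inducible ROR-gamma and RORE-luciferase reporter, dosed then doxycycline-induced. After 16 h at 37C, One-Glo luminescence read; decreased signal indicates antagonism.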
# [16] = qHTS assay for cell viability of the p53RE-bla HCT-116 cell line (AID 743292); note: nearly all actives have a fitted effect of over 55% in size; note: potency is the fitted concentration of half-maximal effect
# In short: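 Intracellular ATP of p53RE-bla HCT-116 cells measured by luciferase luminescence following 16 h compound incubation at 37 C; DMSO-only wells served as vehicle controls.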
# [17] = Cell Viability - HepG2 (AID 433; calls by dose curve;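 note: potency is the fitted concentration of half-maximal effect; cells exposed to compound for 40 hours; potency for ATP loss meaning cytotoxicity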); details: qHTS
# In short: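 Read-out is luciferase-based quantitation of cellular ATP as a measure of viable HepG2 cells after 40 h treatment at 37 °C. Signal decrease is scaled between DMSO-only and 100 uM tamoxifen controls, with AC50 fitted by the Hill equation.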
# [18] = MultiTox-Fluor Cytotoxicity Assay - LYMP1-001 - Dead Cells (AID 946); note: potency is the fitted concentration of half-maximal effect
# In short: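 Seed 2500 LYMP1-001 cells/well, incubate 5 hr at 37 C; add compound, 16 hr at 37 C; add MultiTox-Fluor reagent, 60 min RT; read dead-cell fluorescence Ex/Em=485/520. Normalize to DMSO and 15 uM tetraoctylammonium bromide.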
# [19] = Cellular Toxicity (caspase-3) Jurkat (AID 655); details: Jurkat caspase-3 activation, luminescence; caspase-3 activation: at 92.2 µM (top of the series), DMSO = 0%, tamoxifen = 100%;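 note: cells exposed to compound for 16 h at 37 °C before reading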; note: potency is the fitted concentration of half-maximal effect
# In short: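 5000 Jurkat cells/well; compound 16 hr, 37 °C; Caspase-Glo 3/7 added, 20 min RT; luminescence read. Norm: DMSO = 0%, tamoxifen 100 uM = 100%. AC50, Hill model.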
# [20] = qHTS assay for small molecule antagonists of the retinoid-related orphan receptor gamma (ROR-gamma) signaling pathway - cell viability counter screen (AID 720652; active = well fitted curve in the direction sought with a large enough effect in the repeat runs; inconclusive = weak or mixed curves; inactive = no such curve, though single readings can be large; an effect the other way counts as inactive or inconclusive;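 note: compound exposure lasted 16 hr before ATP read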; note: potency is the fitted concentration of half-maximal effect)
# In short: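 CHO cells carrying TET-inducible ROR and RORE-luciferase reporter, plated 5 hr, then dosed with compound plus doxycycline. After 16 hr at 37 C, viability read as intracellular ATP by CellTiter-Glo luminescence.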
# Nuclear receptor ROR-gamma (Homo sapiens), sequence (P51449 whole entry, looked up): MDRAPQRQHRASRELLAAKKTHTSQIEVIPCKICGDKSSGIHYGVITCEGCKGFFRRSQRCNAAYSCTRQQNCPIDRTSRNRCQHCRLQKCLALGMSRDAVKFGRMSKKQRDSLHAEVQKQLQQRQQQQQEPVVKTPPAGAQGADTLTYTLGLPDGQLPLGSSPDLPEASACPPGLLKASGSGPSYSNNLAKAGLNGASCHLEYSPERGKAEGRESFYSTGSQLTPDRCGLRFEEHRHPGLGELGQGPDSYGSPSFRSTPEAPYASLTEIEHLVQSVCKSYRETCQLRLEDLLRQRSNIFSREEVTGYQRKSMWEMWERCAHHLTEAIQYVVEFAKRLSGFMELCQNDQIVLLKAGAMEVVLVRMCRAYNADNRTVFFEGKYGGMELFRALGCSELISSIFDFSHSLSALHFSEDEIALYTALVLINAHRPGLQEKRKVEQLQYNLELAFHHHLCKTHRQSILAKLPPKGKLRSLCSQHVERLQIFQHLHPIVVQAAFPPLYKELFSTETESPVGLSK
# Estrogen receptor (Homo sapiens), sequence (P03372 whole entry, looked up): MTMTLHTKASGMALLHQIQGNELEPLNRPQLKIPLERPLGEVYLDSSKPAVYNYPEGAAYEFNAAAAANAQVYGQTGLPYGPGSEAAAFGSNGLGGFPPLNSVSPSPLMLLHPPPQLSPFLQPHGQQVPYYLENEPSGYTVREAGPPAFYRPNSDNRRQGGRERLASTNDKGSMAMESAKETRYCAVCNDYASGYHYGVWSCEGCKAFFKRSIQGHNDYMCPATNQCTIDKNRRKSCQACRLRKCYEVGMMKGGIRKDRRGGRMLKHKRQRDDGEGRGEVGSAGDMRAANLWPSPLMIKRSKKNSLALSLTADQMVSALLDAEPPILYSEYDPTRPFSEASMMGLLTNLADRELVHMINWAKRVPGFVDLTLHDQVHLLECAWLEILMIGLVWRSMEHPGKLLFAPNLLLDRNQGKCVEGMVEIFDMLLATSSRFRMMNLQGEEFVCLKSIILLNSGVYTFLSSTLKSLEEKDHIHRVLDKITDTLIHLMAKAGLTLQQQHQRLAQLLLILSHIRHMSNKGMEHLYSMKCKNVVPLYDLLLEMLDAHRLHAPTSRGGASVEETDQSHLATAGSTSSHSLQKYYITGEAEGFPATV
# Glucocorticoid receptor (Homo sapiens), sequence (P04150 whole entry, looked up, the tested form may be a part): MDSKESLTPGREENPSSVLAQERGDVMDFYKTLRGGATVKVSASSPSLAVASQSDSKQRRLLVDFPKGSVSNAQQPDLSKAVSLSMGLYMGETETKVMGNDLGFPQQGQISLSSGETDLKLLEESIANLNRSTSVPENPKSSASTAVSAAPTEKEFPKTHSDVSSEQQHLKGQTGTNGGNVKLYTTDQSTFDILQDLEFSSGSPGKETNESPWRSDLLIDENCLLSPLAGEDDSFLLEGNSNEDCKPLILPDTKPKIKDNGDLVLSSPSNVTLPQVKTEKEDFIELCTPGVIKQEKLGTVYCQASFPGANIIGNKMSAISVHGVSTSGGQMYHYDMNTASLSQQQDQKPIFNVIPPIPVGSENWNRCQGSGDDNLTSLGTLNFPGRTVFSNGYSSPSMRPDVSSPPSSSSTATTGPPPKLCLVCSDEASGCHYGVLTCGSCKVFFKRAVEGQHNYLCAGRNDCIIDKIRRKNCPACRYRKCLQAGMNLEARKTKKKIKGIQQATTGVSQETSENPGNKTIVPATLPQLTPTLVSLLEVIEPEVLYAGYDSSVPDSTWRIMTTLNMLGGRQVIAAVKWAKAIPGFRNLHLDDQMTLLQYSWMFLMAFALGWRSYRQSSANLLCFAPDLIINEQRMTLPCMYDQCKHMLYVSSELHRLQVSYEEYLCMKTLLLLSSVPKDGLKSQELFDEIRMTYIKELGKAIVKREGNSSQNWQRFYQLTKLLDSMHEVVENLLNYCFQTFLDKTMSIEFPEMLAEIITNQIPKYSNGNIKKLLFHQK
smiles,measurement,setting,value
Oc1cc2c(cc1O)[C@H]1c3ccccc3CN[C@@H]1CC2,Potency,[1],> 46 µM
CN(C)c1ccc(N=O)cc1,caspase-3 activation,[2],-1.57%
same,Potency,[3],10 µM (active)
same,Potency,[4],3.16 µM (active)
same,Potency,[5],3.98 µM (active)
same,Potency,[6],0.794 µM (active)
same,Potency,[7],0.794 µM (active)
same,Potency,[8],0.631 µM (active)
same,Potency,[9],2.51 µM (active)
same,Potency,[10],1.26 µM (active)
same,Potency,[11],0.631 µM (active)
same,Potency,[12],0.501 µM (active)
same,Potency,[13],22.4 µM [inconclusive] (active)
same,activation,[14],-1.31%
same,Potency,[15],7.5 µM (active)
same,Potency,[16],inactive
C(=NC1CCCCC1)=NC1CCCCC1,Potency,[17],3.31 µM (active)
same,caspase-3 activation,[2],91.9% (active)
same,Potency,[18],inactive
same,Potency,[3],inactive
same,Potency,[5],inactive
same,Potency,[13],inactive
same,Potency,[15],18.8 µM (active)
same,Potency,[16],inactive
[Cd+2].[Cl-].[Cl-],caspase-3 activation,[19],-2.73%
same,caspase-3 activation,[2],-2.46%
same,Potency,[18],inactive
same,Potency,[4],inactive
same,Potency,[7],39.8 µM (active)
same,Potency,[11],39.8 µM (active)
same,Potency,[13],44.7 µM [inconclusive] (active)
same,activation,[14],-8.9%
same,Potency,[15],3.35 µM (active)
same,Potency,[20],21.1 µM (active)
same,Potency,[16],inactive
[CH3][Hg][Cl],Potency,[17],31.7 µM (active)
same,caspase-3 activation,[19],-8.35%
same,Potency,[3],39.8 µM (active)
same,Potency,[6],3.98 µM (active)
same,Potency,[7],3.98 µM (active)
same,Potency,[8],3.16 µM (active)
same,Potency,[9],3.98 µM (active)
same,Potency,[10],2.51 µM (active)
same,Potency,[11],2.51 µM (active)
same,Potency,[12],2 µM (active)
same,Potency,[13],39.8 µM [inconclusive] (active)
same,Potency,[15],6.68 µM (active)
same,Potency,[20],10.6 µM (active)
Cc1ccc(O)cc1C,Potency,[17],> 92 µM
same,activation,[14],-0.374%
c1ccc2cc3c(cc2c1)-c1cccc2cccc-3c12,Potency,[17],> 92 µM
same,caspase-3 activation,[19],-1.28%
same,caspase-3 activation,[2],0.959%
same,Potency,[18],inactive
same,Potency,[3],inactive
same,Potency,[4],inactive
same,Potency,[5],inactive
same,Potency,[6],inactive
same,Potency,[7],inactive
same,Potency,[8],inactive
same,Potency,[9],inactive
same,Potency,[10],inactive
same,Potency,[11],inactive
same,Potency,[12],inactive
same,Potency,[13],inactive
same,Potency,[14],6.31 µM (active) and 8.91 µM (active)
same,Potency,[15],inactive
same,Potency,[20],inactive
Oc1c(Br)c(Br)c(Br)c(Br)c1Br,Potency,[17],> 92 µM
same,Potency,[19],31.6 µM (active)
same,caspase-3 activation,[2],10.1%
same,Potency,[18],inactive
same,Potency,[3],inactive
same,Potency,[4],inactive
same,Potency,[5],inactive
same,Potency,[6],inactive
same,Potency,[8],inactive
same,Potency,[9],inactive
same,Potency,[10],inactive
same,Potency,[11],inactive
same,Potency,[12],inactive
same,Potency,[13],39.8 µM [inconclusive] (active)
same,Potency,[20],inactive
same,Potency,[16],inactive
C#CCO,Potency,[17],> 92 µM
same,caspase-3 activation,[19],-1.9%
same,caspase-3 activation,[2],0.354%
same,Potency,[18],inactive
same,Potency,[3],inactive
same,Potency,[4],inactive
same,Potency,[5],inactive
same,Potency,[6],inactive
same,Potency,[7],inactive
same,Potency,[8],inactive
same,Potency,[9],inactive
same,Potency,[10],inactive
same,Potency,[11],inactive
same,Potency,[12],inactive
same,Potency,[13],inactive
same,activation,[14],0.794%
same,Potency,[15],inactive
same,Potency,[20],inactive
Oc1c(Cl)cc(Cl)cc1Cl,Potency,[17],> 92 µM
same,activation,[14],-6.01% and -1.45%
N#CSCSC#N,Potency,[17],50.3 µM (active)
same,caspase-3 activation,[19],-5.48% (active)
same,caspase-3 activation,[2],-3.87%
same,Potency,[18],25.1 µM (active)
same,Potency,[3],39.8 µM (active)
same,Potency,[4],10 µM (active)
same,Potency,[5],25.1 µM (active)
same,Potency,[6],6.31 µM (active)
same,Potency,[7],6.31 µM (active)
same,Potency,[8],5.01 µM (active)
same,Potency,[9],7.94 µM (active)
same,Potency,[10],5.01 µM (active)
same,Potency,[11],5.01 µM (active)
same,Potency,[12],3.98 µM (active)
same,Potency,[14],25.1 µM (active)
same,Potency,[20],9.44 µM (active)
same,Potency,[16],50.1 µM (active)
FC(F)(F)c1ccc(Cl)cc1,Potency,[17],> 92 µM
same,caspase-3 activation,[19],2.36%
same,caspase-3 activation,[2],1.12%
same,Potency,[18],inactive
same,Potency,[3],inactive
same,Potency,[4],inactive
same,Potency,[5],inactive
same,Potency,[6],inactive
same,Potency,[7],inactive
same,Potency,[8],inactive
same,Potency,[9],inactive
same,Potency,[10],inactive
same,Potency,[11],inactive
same,Potency,[12],inactive
same,Potency,[13],inactive
same,activation,[14],-2.63% and 1.33%
same,Potency,[15],inactive
same,Potency,[20],inactive
same,Potency,[16],inactive
COC1=C[C@H]2[C@@H]3Cc4ccc(OC)c(O)c4[C@@]2(CCN3C)CC1=O,Potency,[1],> 46 µM
CC[C@H](CO)NC(=O)[C@H]1C=C2c3cccc4[nH]cc(c34)C[C@H]2N(C)C1,Potency,[1],> 46 µM
COc1cc2c(cc1O)CCN[C@H]2C,Potency,[1],> 46 µM
C=C(C)[C@H]1[C@H]2OC(=O)[C@@H]1[C@]1(O)C[C@H]3O[C@]34C(=O)O[C@H]2[C@]14C,Potency,[1],> 46 µM
CC1=CC(=O)C2=C(C)C[C@H](O)[C@@H]3[C@@H](OC(=O)[C@H]3C)[C@H]12,Potency,[1],> 46 µM
Oc1cc2c(cc1O)[C@H]1c3ccccc3CN[C@H]1CC2,Potency,[1],> 46 µM
COc1cc2c(cc1OC)-c1c(O)c(OC)cc3c1[C@@H](C2)N(C)CC3,Potency,[1],> 46 µM
OC[C@H]1CCCN2CCCC[C@@H]12,Potency,[1],> 46 µM
COc1cc2c(cc1OC)-c1c(OC)c(OC)c(CO)c3c1[C@H](C2)N(C)CC3,Potency,[1],> 46 µM
O=c1ccc2cc(O[C@@H]3O[C@@H](CO)[C@@H](O)[C@@H](O)[C@H]3O)c(O)cc2o1,Potency,[1],> 46 µM
C[C@H]1CC[C@@H]2[C@@H](C)C(=O)O[C@H]3O[C@@]4(C)CC[C@@H]1[C@]32OO4,Potency,[1],> 46 µM
C[C@@]12CCC[C@](C)(C(=O)O)[C@@H]1CCc1ccc(O)cc12,Potency,[1],> 46 µM
CC(C)(O)[C@H]1[C@H]2OC(=O)[C@@H]1[C@]1(O)C[C@H]3O[C@]34C(=O)O[C@H]2[C@]14C,Potency,[1],> 46 µM
